Test results from PubChem BioAssay AID528 (NMMLSC, 2006).
The campaign covered roughly 24,000 compounds. Fewer than 10 were called active. Inconclusive results (about 9%) are left out. Not all results are given here. A number with no mark means an inactive call.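 How the source made its calls: active means fluorescent ligand binding to cells raised by more than 40% of the manganese-induced maximum; inconclusive means compound's own fluorescence above 85% of the ligand control signal; inactive means the rest.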

Biological target: Integrin alpha-4 (Homo sapiens) (UniProt P13612)
Test: increased LDV-FITC ligand binding on VLA-4 – Jurkat cells, flow cytometry, primary screen (AID 528);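 further: 0% = ligand binding without compound and 100% = manganese-stimulated maximal binding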
Conditions: stronger effect = higher value, screened at 10 µM (by protocol)

Integrin alpha-4 (Homo sapiens), sequence (P13612 whole entry, looked up): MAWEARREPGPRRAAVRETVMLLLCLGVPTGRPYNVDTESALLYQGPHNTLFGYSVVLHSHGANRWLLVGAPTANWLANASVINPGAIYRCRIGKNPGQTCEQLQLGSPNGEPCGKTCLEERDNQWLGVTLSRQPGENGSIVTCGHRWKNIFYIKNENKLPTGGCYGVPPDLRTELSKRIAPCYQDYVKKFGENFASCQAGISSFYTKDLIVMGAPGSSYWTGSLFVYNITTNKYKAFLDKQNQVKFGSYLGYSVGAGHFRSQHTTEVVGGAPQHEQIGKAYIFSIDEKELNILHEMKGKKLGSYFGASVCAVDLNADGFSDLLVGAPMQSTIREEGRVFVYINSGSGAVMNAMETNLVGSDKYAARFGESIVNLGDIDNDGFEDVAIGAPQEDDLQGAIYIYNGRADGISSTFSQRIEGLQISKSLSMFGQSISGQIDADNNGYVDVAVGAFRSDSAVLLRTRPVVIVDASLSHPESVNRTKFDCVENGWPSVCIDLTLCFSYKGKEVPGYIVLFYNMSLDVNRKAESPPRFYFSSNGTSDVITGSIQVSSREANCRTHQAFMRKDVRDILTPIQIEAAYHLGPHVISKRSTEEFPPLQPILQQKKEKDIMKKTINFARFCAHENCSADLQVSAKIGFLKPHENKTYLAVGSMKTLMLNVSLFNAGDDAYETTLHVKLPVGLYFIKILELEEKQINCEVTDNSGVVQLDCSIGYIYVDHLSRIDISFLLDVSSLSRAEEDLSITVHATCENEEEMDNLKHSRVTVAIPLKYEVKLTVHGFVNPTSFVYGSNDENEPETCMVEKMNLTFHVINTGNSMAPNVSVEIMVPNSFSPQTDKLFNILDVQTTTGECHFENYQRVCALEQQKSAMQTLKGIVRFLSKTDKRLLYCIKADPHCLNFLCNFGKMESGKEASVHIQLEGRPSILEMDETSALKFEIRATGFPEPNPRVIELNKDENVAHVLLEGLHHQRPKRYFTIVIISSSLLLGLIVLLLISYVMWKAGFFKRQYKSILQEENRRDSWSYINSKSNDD

| Structure (SMILES) | activation |
| --- | --- |
| Cc1ccccc1S(=O)(=O)Cc1ccc(C(=O)NCCN2CCCCC2C)o1 (centres undefined) | -1% |
| Nc1c(C(=O)NCc2ccccc2)nnn1Cc1cccc(Cl)c1 | -4% |
| CCCCCOC(=O)C1=C(C)Nc2nnnn2C1c1ccc(OC)c(OC)c1OC (centres undefined) | -4% |
| CCC(=O)N1c2ccc(S(=O)(=O)CCC(=O)N3CCN(c4ccccc4)CC3)cc2CC1C (centres undefined) | -5% |
| COc1ccc(OC)c(CNC(=O)CCc2nc(-c3cccs3)no2)c1 | 2% |
| Cc1ccccc1NC(=O)c1ccccc1 | -14.5% |
| CCOC(=O)N1CCC(NC(=O)CCc2cn(C)c3ccccc23)CC1 | 8% |
| COc1cc2[nH]c(=S)n(Cc3ccc(C)o3)c(=O)c2cc1OC | 0% |
| CCOC(=O)CNC(=O)CN1C(=O)CCSc2ccccc21 | 6% |
| CCOC(=O)c1ccc(CS(=O)c2ccc(Cl)cc2)o1 (centres undefined) | 4% |
| COC(=O)C1=C(C)OC(N)=C(C#N)C1c1cc(OC)ccc1OC (centres undefined) | -3% |
| Cc1ccc(NC(=O)C2CC(c3ccc(F)cc3)=NO2)cc1 (centres undefined) | 3% |
| CCc1c(C)c2c(C)[nH]nc2oc1=O | -1% |
| CC12COC3(C(=O)Nc4ccc(Cl)cn4)CC1CCC32C (centres undefined) | 5% |
| Cc1ccc(S(=O)(=O)NCC(=O)N(CC(=O)NC2CCCCC2)Cc2ccco2)cc1 | 2% |
| O=C1Nc2c(Br)cc(Br)cc2C1(O)N1CCOCC1 (centres undefined) | 9% |
| CCOC(=O)N1CCN(C(=O)C2CC(c3ccc(F)cc3)=NO2)CC1 (centres undefined) | 6% |
| Clc1ccc(Cc2nn3c(-c4ccncc4)nnc3s2)cc1 | 2% |
| CCOCCc1c(O)nc(SCC(=O)NCc2ccco2)[nH]c1=O | -1% |
| COc1cccc(C(=O)Nc2c3c(nn2-c2cccc(C)c2C)CS(=O)(=O)C3)c1OC | -3% |
| COc1ccc2oc(=O)c(C(=O)N3CCN(c4ccccc4F)CC3)cc2c1 | 3.5% |
| CCOc1ccccc1NC(=O)C1CCN(S(=O)(=O)c2c(C)nn(C)c2C)CC1 | 2% |
| COc1ccc(CCNC(=O)CCCCn2c(=O)[nH]c3ccccc3c2=O)cc1OC | 4% |
| C#CC(C)(C)NC(=O)CSc1nc2c(c(=O)n(C)c(=O)n2C)n1CCCC | 8% |
| CCCS(=O)(=O)N1CCCC(C(=O)N2CCN(c3ccccc3)CC2)C1 (centres undefined) | 0% |

| Structure (SMILES) | activation |
| --- | --- |
| CCOC(=O)C1CCCN(C(=O)C2CCN(c3nnc(-n4cccc4)s3)CC2)C1 (centres undefined) | -1% |
| CCOC(=O)N1CCC(Nc2c(NCCCN3CCN(c4ccc(OC)cc4)CC3)c(=O)c2=O)CC1 | -4% |
| COC(=O)c1ccc(NC(=O)CSc2nnc(Cc3cccn3C)n2-c2ccc(F)cc2)cc1 | -4% |
| Cc1noc(C)c1S(=O)(=O)N(CC(=O)Nc1ccc2c(c1)OCCO2)c1ccc(C(C)C)cc1 | -8% |
| Cn1c(C(=O)N2CCC(C(N)=O)CC2)cc2c(=O)n(C)c3ccccc3c21 | -1% |
| O=C(Nc1ccccc1C(=O)N1CCOCC1)C1CCC(=O)N1C1CCCC1 (centres undefined) | 8% |
| CN1CCN(S(=O)(=O)c2ccc3[nH]cc(C(=O)O)c(=O)c3c2)CC1 | 2% |
| Cc1ccnc(N2C(=O)c3ccccc3C2Nc2ccc3c(c2)OCCO3)c1 (centres undefined) | -5% |
| COCCCNC(=O)c1ccc(CNS(=O)(=O)c2ccc(NC(C)=O)cc2)cc1 | -3.5% |
| Cc1nc(N2CCN(c3ncccn3)CC2)c2oc3ccccc3c2n1 | -3.5% |
| CC(C)OCCCNC(=O)C1CC(=O)N(C2CCCCCCC2)C1 (centres undefined) | -1% |
| Cc1ccc(S(=O)(=O)N2CCCC2CO)cc1 (centres undefined) | 5% |
| COc1ccc(C(=O)NC(=O)CSc2nnc(-c3ccco3)n2-c2ccccc2)cc1 | 1.3% |
| Cc1ccccc1CN1CCN(C(=O)c2cccc(F)c2)CC1 | 4% |
| CC1CCN(Cc2nc3c(c(=O)n(C)c(=O)n3C)n2Cc2cccc3ccccc23)CC1 | 2% |
| CCOc1nc(OCC)nc(-n2cc(-c3ccccc3)nn2)n1 | 2% |
| FC(F)Oc1ccccc1C1CC(c2ccc(Br)s2)Nc2ncnn21 (centres undefined) | 3% |
| Cc1cc(Nc2cccc(F)c2)n2ncnc2n1 | -0.5% |
| O=C(c1ccco1)N1CCN(C(=O)c2ccc(COc3ccc(F)cc3)o2)CC1 | 0% |
| Cn1c(CNC(=O)C(C)(C)C)nc2ccccc21 | -3% |
| Cc1cc(NS(=O)(=O)c2ccccc2)no1 | 5.5% |
| CCOC(=O)c1cn(CC(=O)Nc2ccc(C(C)C)cc2)nn1 | -2% |
| Cc1cccc(C)c1NC(=O)N1CC=C(n2c(=O)[nH]c3ccccc32)CC1 | 0% |
| Cc1ccc(S(=O)(=O)n2nc(OC(=O)C(C)(C)C)cc2N)cc1 | 4% |
| CCOC(=O)c1c(C)c(C(=O)NCCc2ccc(S(N)(=O)=O)cc2)c(C)n1CC | 16% |

| Structure (SMILES) | activation |
| --- | --- |
| O=C(O)C1C2C=CC(C2)C1C(=O)N1CCN(CCO)CC1 (centres undefined) | -2% |
| Cc1cnc(C(=O)OCC(=O)Nc2ccc(Cl)cc2Cl)cn1 | 3% |
| CCOC(=O)Cn1c(CN(Cc2ccccc2)Cc2ccccc2)nc2c1c(=O)[nH]c(=O)n2C | -5% |
| O=S(=O)(O)CCN1CCOCC1 | -6% |
| O=C(NC1CCCCC1)C1CCCN(S(=O)(=O)c2cccs2)C1 (centres undefined) | -10.5% |
| COc1ccc(C(=O)NCc2cn3ccccc3n2)cc1 | -2% |
| Cc1ccccc1NC(=O)Cc1nnc(SCC(=O)N2CCN(c3ccccc3)CC2)n1C | 0.5% |
| CC(C)CCNC(=O)CCNS(=O)(=O)c1ccc(Cl)cc1 | -2.7% |
| COc1ccccc1-c1c(C)nn2c(C)c(C(C)=O)cnc12 | -2% |
| COc1cccc(OCC(O)CN2CCN(CCO)CC2)c1 (centres undefined) | 3.3% |
| CCCC(=O)Nc1cccc(-c2cn3ccsc3n2)c1 | 3% |
| Cc1noc(C)c1S(=O)(=O)NCCc1ccc(S(N)(=O)=O)cc1 | 3% |
| CC(=O)N(CC1CCCO1)C1(C(=O)NC2CCCC2)CCCCC1 (centres undefined) | 0% |
| COC(=O)c1ccc(CN(c2ccccc2OC)S(=O)(=O)c2cccs2)o1 | -2% |
| O=C(CCS(=O)(=O)Cc1ccccc1F)NCCCN1CCCCC1 | -2% |
| COc1ccc(CN2C(=O)CN=C2Nc2ccc(C)cc2C)cc1 | 6% |
| COc1cccc(N2C(=O)CC(N3CCN(S(=O)(=O)c4ccccc4)CC3)C2=O)c1 (centres undefined) | -2% |
| CN(CCCNC(=O)CN1C(=O)CC(C)(C)S(=O)(=O)c2ccccc21)C1CCCCC1 | 6% |
| Cc1ccc(NC(=O)CCNS(=O)(=O)c2ccc3c(c2)oc(=O)n3C)cc1C | 9% |
| O=C(COC(=O)c1ccccc1C(=O)c1ccccc1)c1ccco1 | 2.5% |
| CNC(=O)Nc1cc(C(C)(C)C)no1 | -2% |
| Cc1cc(=O)n2nc(N3CCCC(C(=O)NCCC4=CCCCC4)C3)sc2n1 (centres undefined) | -3% |
| CC(c1cccnc1)N(CCN(C)C)C(=O)Nc1ccc(Cl)c(Cl)c1 (centres undefined) | -2% |
| CSc1sc(C)cc1C1C(C#N)=C(N)N(c2cccnc2)C2=C1C(=O)CCC2 (centres undefined) | 0% |
| COc1ccc(C2C3=C(OC(C)=O)c4ccccc4C3=Nc3c2c(=O)n(C)c(=O)n3C)cc1 (centres undefined) | -0.5% |

| Structure (SMILES) | activation |
| --- | --- |
| COCCNC(=O)CN1C(=O)CSc2ncccc21 | 2.7% |
| CC(=O)Nc1ccc(S(=O)(=O)N2CCC(N(C)CCC(C)C)CC2)cc1 | 4% |
| CCOC(=O)N1CCC(NC(=O)COc2cc(=O)n(C)c3ccccc23)CC1 | -3% |
| O=C(O)CCN1C(=O)CC2(CCCCC2)C1=O | -1% |
| c1cc(-c2nn[nH]n2)ccc1CN1CCCCC1 | 1% |
| O=C(O)CSCNC(=O)CC12CC3CC(CC(C3)C1)C2 | 13% |
| CCC(C)NC(=O)C1CCC(=O)N1Cc1ccc(C)cc1 (centres undefined) | 4% |
| O=c1c(-c2ccccc2)coc2c(CN3CCOCC3)c(O)ccc12 | 9.5% |
| Cc1noc(C)c1S(=O)(=O)N(CC(=O)NCc1ccc(Cl)cc1)c1ccc2c(c1)OCO2 | 3% |
| CC(C)C(=O)Nc1c(C(=O)c2ccc(F)cc2)oc2ccccc12 | -2% |
| O=C(CCCCn1c(=O)[nH]c2ccccc2c1=O)NCc1ccc2c(c1)OCO2 | 10% |
| CCCC(=O)NC(C)C(c1cccs1)N1CCN(c2ccccc2)CC1 (centres undefined) | -2% |
| Cn1cccc1C1(C(F)(F)F)NCCNC1=O (centres undefined) | 1% |
| Cc1ccccc1CSc1nnc(Cn2c(=O)sc3ccccc32)n1C | 4% |
| Nc1nonc1C(=O)NCCc1ccccc1 | 6% |
| CCOc1ccc(-c2nnc3ccc(SC)nn23)cc1 | 4% |
| CCOc1ccc(-n2c(SC(C)C(=O)OC)nc3c(c2=O)SCC3)cc1 (centres undefined) | 0% |
| O=C(NCc1ccco1)C1CCCN(S(=O)(=O)c2cnc[nH]2)C1 (centres undefined) | -5% |
| O=C(Nc1nsc(-c2ccccc2)n1)c1ccncc1 | 4% |
| COc1nc(Oc2ccc(=O)n(C)n2)nc(N(C)C)n1 | 4% |
| C=CCOc1ccc(C2/C(=C(\O)c3c(C)[nH]c(C(=O)OC)c3C)C(=O)C(=O)N2CCN(C)C)cc1 (centres undefined) | -6% |
| CCOC(=O)C1CCN(C(=O)c2oc3ccc(S(=O)(=O)N4CCCCCC4)cc3c2C)CC1 | -3% |
| O=C(O)c1ccc(NC(=O)c2cccs2)cc1 | -2.5% |
| CCC1Oc2ccc(Cl)cc2N(CC(=O)O)C1=O (centres undefined) | 2% |
